Laboratory results taken from the supplement of paper PMC11865577.
Where a name gives a salt, the structure may show the parent alone.

How the values were obtained:
Assay in all cases: normalised indicator fluorescence (fraction of RNA + indicator signal without compound); higher = less displacement of indicator (weaker competition)
Details in all cases: compound concentration: 5 uM, 30 min
[1] = tested on: hsa-mir-191 loop
Procedure, shortened: (§1)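 For the displacement screen, RNA and a TO-PRO-1 or TO-PRO-3 indicator were held in 20 mM phosphate pH 7.0 with 20 mM NaCl and 80 mM KCl in 96-well plates. After adding 0.25 μL of each 1 mM DMSO stock (about 5 uM final) and waiting 30 min, fluorescence was measured on an Infinite 200 PRO with excitation at 485 or 620 nm. Each value is the mean of two independent experiments, expressed as blank-subtracted indicator fluorescence relative to the no-compound RNA-plus-indicator signal.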

[2] = tested on: hsa-mir-21 loop
Procedure, shortened: as §1

[3] = tested on: hsa-mir-221 loop
Procedure, shortened: as §1

[4] = tested on: hsa-mir-374a loop
Procedure, shortened: as §1

[5] = tested on: hsa-mir-6850 loop
Procedure, shortened: as §1

[6] = indicator: TO-PRO-1 0.1 uM, RNA concentration: 0.1 uM
[7] = indicator: TO-PRO-3 0.5 uM, RNA concentration: 0.5 uM

O=C(Nc1nc2ccc(NC(=O)C34CC5CC(CC(C5)C3)C4)cc2s1)c1ccccc1
normalised indicator fluorescence [1, 6]: 1
normalised indicator fluorescence [1, 7]: 1.02
normalised indicator fluorescence [2, 6]: 0.991
normalised indicator fluorescence [2, 7]: 1.02
normalised indicator fluorescence [3, 6]: 1.14
normalised indicator fluorescence [3, 7]: 1.05
normalised indicator fluorescence [4, 6]: 1.1
normalised indicator fluorescence [4, 7]: 1.06
normalised indicator fluorescence [5, 6]: 0.997
normalised indicator fluorescence [5, 7]: 0.982

CC(C)c1cc(C(C)C)c(CC(=O)NS(=O)(=O)Oc2c(C(C)C)cccc2C(C)C)c(C(C)C)c1 [Avasimibe]
normalised indicator fluorescence [1, 6]: 1.05
normalised indicator fluorescence [1, 7]: 1.12
normalised indicator fluorescence [2, 6]: 0.952
normalised indicator fluorescence [2, 7]: 1.08
normalised indicator fluorescence [3, 6]: 1.05
normalised indicator fluorescence [3, 7]: 1.03
normalised indicator fluorescence [4, 6]: 1.08
normalised indicator fluorescence [5, 6]: 0.985
normalised indicator fluorescence [5, 7]: 0.948

O=C1CCc2ccccc2C1 [Beta-Tetralone]
normalised indicator fluorescence [1, 6]: 1.04
normalised indicator fluorescence [1, 7]: 1.06
normalised indicator fluorescence [2, 6]: 1.05
normalised indicator fluorescence [2, 7]: 1.04
normalised indicator fluorescence [3, 6]: 1.04
normalised indicator fluorescence [3, 7]: 1.06
normalised indicator fluorescence [4, 6]: 1.07
normalised indicator fluorescence [4, 7]: 1.02
normalised indicator fluorescence [5, 6]: 0.996
normalised indicator fluorescence [5, 7]: 1.08

NC(=O)c1ccccc1Nc1ccnc(Nc2cccc(O)c2)n1
normalised indicator fluorescence [1, 6]: 0.949
normalised indicator fluorescence [1, 7]: 1.02
normalised indicator fluorescence [2, 6]: 0.974
normalised indicator fluorescence [2, 7]: 1.02
normalised indicator fluorescence [3, 6]: 0.967
normalised indicator fluorescence [3, 7]: 0.979
normalised indicator fluorescence [4, 6]: 1.12
normalised indicator fluorescence [4, 7]: 1.2
normalised indicator fluorescence [5, 6]: 0.993
normalised indicator fluorescence [5, 7]: 1.04

Cn1cc(C2=C(c3cn(CCCSC(=N)N)c4ccccc34)C(=O)NC2=O)c2ccccc21 [Ro 31-8220 Mesylate]
normalised indicator fluorescence [1, 6]: 1.38
normalised indicator fluorescence [1, 7]: 0.894
normalised indicator fluorescence [2, 7]: 0.929
normalised indicator fluorescence [3, 7]: 0.947
normalised indicator fluorescence [4, 7]: 1.02
normalised indicator fluorescence [5, 6]: 1.08
normalised indicator fluorescence [5, 7]: 0.859

CN1CCN(c2ccc(C(=O)Nc3n[nH]c4ccc(Cc5cc(F)cc(F)c5)cc34)c(NC3CCOCC3)c2)CC1 [Entrectinib]
normalised indicator fluorescence [1, 6]: 1.11
normalised indicator fluorescence [1, 7]: 1.04
normalised indicator fluorescence [2, 6]: 1.04
normalised indicator fluorescence [2, 7]: 1.04
normalised indicator fluorescence [3, 6]: 1.04
normalised indicator fluorescence [3, 7]: 1.18
normalised indicator fluorescence [4, 6]: 1.09
normalised indicator fluorescence [4, 7]: 1.56
normalised indicator fluorescence [5, 6]: 1.01
normalised indicator fluorescence [5, 7]: 1.03

Oc1ccc(OC2CCCCO2)cc1 (stereo not given) [Deoxyarbutin]
normalised indicator fluorescence [1, 6]: 1.11
normalised indicator fluorescence [1, 7]: 1.06
normalised indicator fluorescence [2, 6]: 1.03
normalised indicator fluorescence [2, 7]: 1.06
normalised indicator fluorescence [3, 6]: 1.03
normalised indicator fluorescence [3, 7]: 1.1
normalised indicator fluorescence [4, 6]: 1.03
normalised indicator fluorescence [4, 7]: 1.13
normalised indicator fluorescence [5, 6]: 0.979
normalised indicator fluorescence [5, 7]: 1

O=c1ccc2ccc(O)c(O)c2o1 [Daphnetin]
normalised indicator fluorescence [1, 6]: 1.01
normalised indicator fluorescence [1, 7]: 0.873
normalised indicator fluorescence [2, 6]: 1.09
normalised indicator fluorescence [2, 7]: 0.941
normalised indicator fluorescence [3, 6]: 0.91
normalised indicator fluorescence [3, 7]: 0.965
normalised indicator fluorescence [4, 6]: 1.09
normalised indicator fluorescence [4, 7]: 1.03
normalised indicator fluorescence [5, 6]: 1.19
normalised indicator fluorescence [5, 7]: 0.881

CC(=O)Oc1c(C)c(C)c2c(c1C)CCC(C)(CCC[C@H](C)CCC[C@H](C)CCCC(C)C)O2 (stereo not given in full) [Vitamin E Acetate]
normalised indicator fluorescence [1, 6]: 1.01
normalised indicator fluorescence [1, 7]: 1.05
normalised indicator fluorescence [2, 6]: 0.923
normalised indicator fluorescence [2, 7]: 1.04
normalised indicator fluorescence [3, 6]: 1.1
normalised indicator fluorescence [3, 7]: 1.05
normalised indicator fluorescence [4, 6]: 1.01
normalised indicator fluorescence [4, 7]: 1.02
normalised indicator fluorescence [5, 6]: 0.957
normalised indicator fluorescence [5, 7]: 1.02

O=C(COc1ccc(Cl)cc1)NC1CCC(NC(=O)COc2ccc(Cl)cc2)CC1 (stereo not given)
normalised indicator fluorescence [1, 6]: 1.03
normalised indicator fluorescence [1, 7]: 1.04
normalised indicator fluorescence [2, 6]: 0.954
normalised indicator fluorescence [2, 7]: 1.03
normalised indicator fluorescence [3, 6]: 1.05
normalised indicator fluorescence [3, 7]: 1.01
normalised indicator fluorescence [4, 6]: 1.07
normalised indicator fluorescence [4, 7]: 1.08
normalised indicator fluorescence [5, 6]: 0.894
normalised indicator fluorescence [5, 7]: 1.05

CO[C@@H]1[C@H](N(C)C(=O)c2ccccc2)C[C@H]2O[C@]1(C)n1c3ccccc3c3c4c(c5c6ccccc6n2c5c31)C(=O)NC4 [Midostaurin]
normalised indicator fluorescence [1, 6]: 1.16
normalised indicator fluorescence [1, 7]: 1.04
normalised indicator fluorescence [2, 6]: 1.09
normalised indicator fluorescence [2, 7]: 1.06
normalised indicator fluorescence [3, 6]: 1.18
normalised indicator fluorescence [3, 7]: 0.972
normalised indicator fluorescence [4, 7]: 1.43
normalised indicator fluorescence [5, 6]: 1.02
normalised indicator fluorescence [5, 7]: 1.02

CN1CCN(c2nc(C3=C(c4c[nH]c5ccccc45)C(=O)NC3=O)c3ccccc3n2)CC1 [Sotrastaurin]
normalised indicator fluorescence [1, 6]: 0.995
normalised indicator fluorescence [1, 7]: 1.01
normalised indicator fluorescence [2, 6]: 1.13
normalised indicator fluorescence [2, 7]: 1.04
normalised indicator fluorescence [3, 6]: 1.03
normalised indicator fluorescence [3, 7]: 0.999
normalised indicator fluorescence [4, 6]: 1.19
normalised indicator fluorescence [4, 7]: 1.3
normalised indicator fluorescence [5, 6]: 0.954
normalised indicator fluorescence [5, 7]: 0.996

COC(=O)c1ccc([C@H]2c3[nH]c4ccccc4c3C[C@H](C(=O)OC)N2C(=O)CCl)cc1
normalised indicator fluorescence [1, 6]: 1.05
normalised indicator fluorescence [1, 7]: 1
normalised indicator fluorescence [2, 6]: 0.974
normalised indicator fluorescence [2, 7]: 1.02
normalised indicator fluorescence [3, 6]: 0.997
normalised indicator fluorescence [3, 7]: 1.09
normalised indicator fluorescence [4, 6]: 1.01
normalised indicator fluorescence [4, 7]: 1.39
normalised indicator fluorescence [5, 6]: 1.09
normalised indicator fluorescence [5, 7]: 1.03

CC(C)N(CCCCOCC(=O)NS(C)(=O)=O)c1cnc(-c2ccccc2)c(-c2ccccc2)n1 [Selexipag]
normalised indicator fluorescence [1, 6]: 1.04
normalised indicator fluorescence [1, 7]: 1.01
normalised indicator fluorescence [2, 6]: 1.07
normalised indicator fluorescence [2, 7]: 1.07
normalised indicator fluorescence [3, 6]: 1.05
normalised indicator fluorescence [3, 7]: 1.12
normalised indicator fluorescence [4, 6]: 1.14
normalised indicator fluorescence [4, 7]: 1.11
normalised indicator fluorescence [5, 6]: 1.1
normalised indicator fluorescence [5, 7]: 1.09

NC(=O)N/N=C/c1ccc([N+](=O)[O-])o1 [Furacilin]
normalised indicator fluorescence [1, 6]: 1.06
normalised indicator fluorescence [1, 7]: 1.02
normalised indicator fluorescence [2, 6]: 0.909
normalised indicator fluorescence [2, 7]: 1.06
normalised indicator fluorescence [3, 6]: 1.14
normalised indicator fluorescence [3, 7]: 1.03
normalised indicator fluorescence [4, 6]: 1.15
normalised indicator fluorescence [4, 7]: 1.16
normalised indicator fluorescence [5, 6]: 0.927
normalised indicator fluorescence [5, 7]: 1.04

CC1(C)C=Cc2c(ccc3c2OC[C@@H](c2ccc(O)cc2O)C3)O1 [Glabridin]
normalised indicator fluorescence [1, 6]: 1.07
normalised indicator fluorescence [1, 7]: 1.05
normalised indicator fluorescence [2, 6]: 1.05
normalised indicator fluorescence [2, 7]: 1.03
normalised indicator fluorescence [3, 6]: 1.04
normalised indicator fluorescence [3, 7]: 1
normalised indicator fluorescence [4, 6]: 1.13
normalised indicator fluorescence [4, 7]: 1.2
normalised indicator fluorescence [5, 6]: 0.981
normalised indicator fluorescence [5, 7]: 1.01

CC1=C[C@]2(O)O[C@@]3(CC2=C(C)C)[C@@H](C)CC[C@@H]13 [Curcumenol]
normalised indicator fluorescence [1, 6]: 1
normalised indicator fluorescence [1, 7]: 1.02
normalised indicator fluorescence [2, 6]: 1.06
normalised indicator fluorescence [2, 7]: 1.04
normalised indicator fluorescence [3, 6]: 1.01
normalised indicator fluorescence [3, 7]: 1.31
normalised indicator fluorescence [4, 6]: 1.08
normalised indicator fluorescence [4, 7]: 1.33
normalised indicator fluorescence [5, 6]: 1.02
normalised indicator fluorescence [5, 7]: 0.985

CC(=O)CCCCn1c(=O)c2c(ncn2C)n(C)c1=O [Pentoxifylline]
normalised indicator fluorescence [1, 6]: 1.05
normalised indicator fluorescence [1, 7]: 1.01
normalised indicator fluorescence [2, 6]: 1.02
normalised indicator fluorescence [2, 7]: 1.04
normalised indicator fluorescence [3, 6]: 1.01
normalised indicator fluorescence [3, 7]: 1.02
normalised indicator fluorescence [4, 6]: 1.04
normalised indicator fluorescence [4, 7]: 0.959
normalised indicator fluorescence [5, 6]: 0.943
normalised indicator fluorescence [5, 7]: 0.997
